The record followed here is PubChem BioAssay AID1345085 (National Center for Advancing Translational Sciences (NCATS), 2018).

The structures appear in SMILES notation. Inconclusive results are not listed. Calls of active or inactive are those of the source. The call rests on the fitted dose curve; in most records, active means well fitted cell-killing curve with a large enough effect; inconclusive means small, poorly fitted or top-dose-only effect, or effect the other way; inactive means no such curve, though single readings can be large or run the other way.
On the % scale 0 is the no-effect control and ±100 the full control effect; potency means the concentration at half of the fitted maximal effect.

This assay deals with Hek293T. Description: Confirmatory qHTS for gynecologic anti-cancer compounds from libraries of approved drugs and bioactive compounds. Further: nearly all actives have a fitted effect of over 55% in size. Particulars: gynecologic cancer cell panel viability, ATPlite luminescence, 48 h; series mostly up to 57.6 µM; activity change, negative = viability loss: at the top concentration. A digest of the protocol:
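IC50 values derive from an ATPlite ATP-content luminescence assay following 48 h treatment at 37 C. Each compound ran as an 11-concentration, threefold series (57.5 uM to 0.977 nM); HEK 293T served as control line for selectivity index.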
Regarding `CC(C)Oc1ccc2c(=O)c(-c3ccccc3)coc2c1`, the Potency was 4.85 µM (active).

Consider `CNC(=O)c1nn(C)c2c1C(C)(C)Cc1cnc(Nc3ccc(N4CCN(C)CC4)cc3)nc1-2`, for which the Potency is 4.32 µM (active).

`CCCCc1oc2ccc(NS(C)(=O)=O)cc2c1C(=O)c1ccc(OCCCN(CCCC)CCCC)cc1`: the Potency is 27.3 µM (active).

`CCN1CCN(Cc2ccc(Nc3ncc(F)c(-c4cc(F)c5nc(C)n(C(C)C)c5c4)n3)nc2)CC1`: the “activity change, negative = viability loss” value is -21.2% (inactive).

`Cc1ccccc1C(OCCN(C)C)c1ccccc1` (stereo unspecified): the “activity change, negative = viability loss” value is 1.95% (inactive).

For `CC(C)n1nc(-c2cc3cc(O)ccc3[nH]2)c2c(N)ncnc21`, the Potency is 6.85 µM (active).

Regarding `CCC1C(=O)N(C)c2cnc(Nc3ccc(C(=O)NC4CCN(C)CC4)cc3OC)nc2N1C1CCCC1` (stereo unspecified), the Potency is 0.0193 µM (active).

With `CN(Cc1cnc2nc(N)nc(N)c2n1)c1ccc(C(=O)N[C@@H](CCC(=O)O)C(=O)O)cc1`, the Potency was 0.109 µM (active).

Turning to `COc1cc2c(Oc3ccc(-c4cnc(Nc5ccc(F)cc5)n(C)c4=O)cc3F)ccnc2cc1OCCCN1CCOCC1`, the Potency was 15.3 µM (active).

In the case of `Cc1nc(N)nc(N)c1-c1ccc(Cl)c(Cl)c1`, the Potency was 1.22 µM (active).

Regarding `CC(C)CC(=O)Nc1n[nH]c2c1CN(C(=O)C1CCN(C)CC1)C2(C)C`, the Potency was 1.37 µM (active).

On to `Cc1ccc(C(=O)Nc2ccc(CN3CCN(C)CC3)c(C(F)(F)F)c2)cc1C#Cc1cnc2[nH]ncc2c1`, for which the Potency was 21.7 µM (active).

Regarding `CCN(CC)CCOc1ccc(/C(=C(\Cl)c2ccccc2)c2ccccc2)cc1`, the Potency was 126 µM (active).

With `Nc1nccc(Oc2ccc(NC(=O)c3c[nH]cc(-c4ccc(F)cc4)c3=O)cc2F)c1Cl`, the Potency is 13.7 µM (active).

Take `NC(=O)c1cccc2cn(-c3ccc([C@@H]4CCCNC4)cc3)nc12`: the “activity change, negative = viability loss” value was -15.5% (inactive).

`CC[C@H](CC#N)OC(=O)N[C@@H](C)c1cccc(NC(=O)Nc2ccc(-c3cnco3)c(OC)c2)c1`: the Potency was 0.0769 µM (active).

On to `CN(c1nccc(=O)[nH]1)C1CCN(c2nc3ccccc3n2Cc2ccc(F)cc2)CC1`, for which the “activity change, negative = viability loss” value is -18.3% (inactive).

On to `CN(C)/N=N/c1nc[nH]c1C(N)=O`, for which the “activity change, negative = viability loss” value is 9.55% (inactive).

Consider `Cc1ccc(C(N)=O)cc1Nc1nccc(-c2cn(C(C)C)c3cnccc23)n1`, for which the Potency is 13.7 µM (active).

As for `CC(C)(C(=O)NCC(F)(F)C(F)(F)F)C(=O)NC1C(=O)Nc2ccccc2-c2ccccc21` (stereo unspecified), the “activity change, negative = viability loss” value was -13.8% (inactive).

In the case of `Cc1cnc(Nc2ccc(CN3CCOCC3)cc2)nc1Nc1cccc(S(=O)(=O)NC(C)(C)C)c1`, the Potency was 17.2 µM (active).

As for `Cc1ccc(C(=O)Nc2ccc(CN3CCN(C)CC3)c(C(F)(F)F)c2)cc1C#Cc1cnc2cccnn12`, the Potency is 17.2 µM (active).

On to `FC(F)(F)c1ccc(/C=C/c2nc(COc3ccc(CCCCn4ccnn4)cc3)co2)cc1`, for which the Potency was 0.0193 µM (active).

On to `Cc1[nH]c2ccccc2c1CCNCc1ccc(/C=C/C(=O)NO)cc1`, for which the Potency is 0.193 µM (active).

`O=C(c1ccc(F)c(F)c1Nc1ccc(I)cc1F)N1CC(O)([C@@H]2CCCCN2)C1`: the Potency is 24.3 µM (active).

With `COc1cccc2c1C(=O)c1c(O)c3c(c(O)c1C2=O)C[C@@](O)(C(=O)CO)C[C@@H]3O[C@H]1C[C@H](N)[C@H](O[C@@H]2CCCCO2)[C@H](C)O1`, the Potency was 10.9 µM (active).

On to `CCC(=O)N1CCN(c2ccc(-n3c(=O)ccc4cnc5ccc(-c6cnc7ccccc7c6)cc5c43)cc2C(F)(F)F)CC1`, for which the Potency is 0.0498 µM (active).

As to `CN(C)C1CCN(C(=O)c2ccc(NC(=O)Nc3nc(N4CCOCC4)nc(N4CCOCC4)n3)cc2)CC1`, the Potency was 0.485 µM (active).

As to `Cc1cnc(Nc2cccc(CN3CCOCC3)c2)nc1Nc1cccc(S(=O)(=O)NC(C)(C)C)c1`, the “activity change, negative = viability loss” value is -9.54% (inactive).

Take `COc1cc2c(cc1-c1c(C)noc1C)ncc1[nH]c(=O)n(C(C)c3ccccn3)c12` (stereo unspecified): the “activity change, negative = viability loss” value is 13.3% (inactive).

Take `CN(NC(=O)CC(=O)NN(C)C(=S)c1ccccc1)C(=S)c1ccccc1`: the Potency was 0.0611 µM (active).

Turning to `COc1cc(Nc2ncc3c(n2)-c2ccc(Cl)cc2C(c2c(F)cccc2OC)=NC3)ccc1C(=O)O`, the “activity change, negative = viability loss” value is -7.66% (inactive).

On to `CCc1c2c(nc3ccc(O)cc13)-c1cc3c(c(=O)n1C2)COC(=O)[C@]3(O)CC`, for which the Potency was 0.611 µM (active).

On to `NCCOc1cc(C(=O)Nc2cc(OCCN)c3ccccc3n2)nc(C(=O)Nc2cc(OCCN)c3ccccc3n2)c1`, for which the “activity change, negative = viability loss” value was 3.25% (inactive).

Turning to `Nc1ccc(C(=O)Nc2cccc(-c3nc(N4CCOCC4)c4oc5ncccc5c4n3)c2)cn1`, the “activity change, negative = viability loss” value was -21.6% (inactive).

Regarding `CC(C)C[C@H](NC(=O)[C@H](CCc1ccccc1)NC(=O)CN1CCOCC1)C(=O)N[C@@H](Cc1ccccc1)C(=O)N[C@@H](CC(C)C)C(=O)[C@@]1(C)CO1`, the Potency was 3.43 µM (active).
